From the supplement of paper PMC6555819

The sequences below were run on VDR:RXRa (NR concentration 270 nM, RXRa partner concentration 90 nM) (assay: PBM binding z-score (relative to random genomic background probes); higher = stronger binding; sequences stand for … in GC…GCGATTGACAGCGTAGAATGAAGG).
Procedure: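 Protein-binding microarray (Agilent 4x180K custom design, double-stranded 60-nt probes: 5' GC cap, 34-nt variable region, 24-nt constant primer region; full probe sequence given). Purified or IVT nuclear receptor:RXRα heterodimers (3:1 NR:RXRα, mostly 270:90 nM) or homodimers were incubated for 1 h in PBS with 2% milk and no ligand, then detected with Alexa488 antibodies. Fluorescence from o1-orientation probes (~5 replicates averaged) was converted to z-scores against 500 random hg19 background probes. Variable regions are seed direct-repeat (DR0–DR5) sites, all their single-nucleotide variants and half-site ablations.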

Sequence | PBM binding z-score
CCTACTGGGCCACGAGAGGTCATTGATTCAGTGA | 4.45
GCATATATGTAATACAAGGTGAAAGTCCGATTGT | 0.278
TCTAGTTGGTCAGGGAGGTCACACACGACGGGTA | 5.4
AGAATGAGGTTATTAAGATCCGGGAATTGCGGTC | 1.08
CTATCAAGGTGAACAAGGTCGTTGATTACTATTC | 6.12
GCTATTAGTTCAAAGGGCAACCGAATGATTCTCG | 2.63
CAAACTAGGTCCAAGGTCAAAGTCGAGCCAACCA | 4.04
TCTCGCAGGCCAGAGGGTCACTCAAGAGGTACGG | 1.79
TTACCAAGGTGAAAGGTCGTTAATGCACGCCTTG | 2.95
ATACCAAGGTGATCGTGAGGTCGTTGCTACTAAC | 3.4
TCATATAGGTATTACAGGTGAAAGTCGGCATCTA | 1.34
CGAACTAGGTCATTGACAGGACAGTGAATAGTAA | 2.2
ACTAGCAGACCAAGTTTGGGTCACTCAAACAAAG | 0.245
ACTCGGAGTACAAAGGTCAGAGCTACGCCAGTGA | 3.59
CCTAGTTGGTCAGCAGGTCACACACCGGATATGA | 2.32
TTACCAAGGTGAATGGTCGTTGATGCACGCCTTG | -0.0229
ACAGACAGTTGATGAAGGTAACTCAGGCTATCAT | 0.101
CAAACTAGGTCAAGAGGTCAAAATCCGCTTCCCG | 5.85
CCAGACAGGTGAGACGGTAACTCAGCCTCGATTA | -0.29
GCTGCTGGGTCAACTGATGGTCAGCTAAAGCTCG | 1.82

Sequence | PBM binding z-score
AATCAAAGTTCATCTAGGTAACGTAAGATATGCT | 5.13
AGTTAAAGTTCACTAGGTAACGTAAGATTCAGCT | 3.64
TATGCTAGGTCAACGATGGTCAGCTAATCTGCTA | 1.79
TCAGACAGGTGAAGGTCACTCAGGTACGCAGTCG | 4.18
GCGACTGGGGCATCAGCAGGTTACCACAACTTAA | -0.211
TAGCCTACGTCATGCGGGCCAGTATAGTGTCGGC | -0.879
ATTACAGGGTCATCGTAGGCCAGAGTACGCACAG | 5.39
CAAACTAGGTCACCGGAAGGTCAAAGACCGCATG | 5.76
TGAATGAGGTTATAAGATTAGGGAACGTTGCAAA | 1.12
GCTTACGGGTCAAAGGTTATACCATGAATAGAAT | 5.75
CGAACTATGTCATTGACAGGACAGTGAATAGTAA | 0.154
CTACCAAGGTGAACAAGGTCGTTCATTACTATTC | 6.53
TCTTGTAGATCAAAGGTTAAGGAAGCCGAAGCCT | 1.59
CATTACGGGTCACTCCAGGTTATAGCATCGGAGT | 4.52
ATCGAAAGGTCGAGGTGAGGATAGAGAAAGGGAA | 2.63
TCTGGCAGGCCAGAGGGTCACTCAAGAGGTACGG | 1.5
CGTCCAAGCTCAGAGAGGTCAGTGAATGCCGAGT | 2.2
TCATATAGGTAAATGCTAGATGAAAGTCCGATCT | 0.802
CTCGAAAGGACGTGCTCAGGTGAGTATACCAAAC | -0.251
TAGCCTAGGTCATGCGGTCCAGTATAGTGTCGGC | 4.75
